PubChem BioAssay (NCI)
This is part of a sample that, as a whole, favours compounds with a hit. Of some 83,000 tested, about 20% had one in any assay.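 Single-dose data. Exposure time 48 hours. Values below 10 considered active.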 Activity calls are given as the source filed them.

System: NCI-H322M lung
Assay: NCI-60 one-dose screen, 48 h (100 = growth as untreated, 0 = no growth, -100 = all killed)
Details: 10 µM unless noted

Row | Structure (SMILES) | growth
1 | NC(=S)N/N=C/C(=O)O | 77.5% (inactive)
2 | CS(=O)(=O)c1ccc(-c2[nH]c3ccc(F)cc3c2/C=N/NC(N)=S)cc1 | 48.8% (inactive)
3 | O=[N+]([O-])c1ccc(-c2cc3c(Nc4ccc(Cl)c(C(F)(F)F)c4)ncnc3s2)cc1 | 20.9% (inactive)
4 | COC(=O)c1ccc(CSc2nnc(-c3ccncc3)o2)cc1 | 93.4% (inactive)
5 | NS(=O)(=O)Oc1ccc(NC(=O)C23CC4CC(CC(C4)C2)C3)cc1Cl | 104% (inactive)
6 | O=C1N(c2ccccc2)C(=S)N[C@]12[C@H](c1ccccc1)C1CCCN1[C@]21C(=O)NC2C=CC(Cl)=C[C@H]21 (stereo partly specified) | 99.2% (inactive)
7 | COc1ccc(-c2nc3ncccn3c2/C=C/C(=O)c2cc(OC)c(OC)c(OC)c2)cc1 | 16.1% (inactive)
8 | N#C/C(=C\c1ccc(Br)cc1)n1nnc2cc(Cl)c(Cl)cc21 | 56.7% (inactive)
9 | O=S(=O)(Cc1ccccc1)c1nc2ccccc2s1 | 93.8% (inactive)
10 | COc1ccc(-c2nnc(-c3ccc4c(c3)nc(-c3ccccc3)n4C3CCCCC3)o2)cc1 | 87% (inactive)
11 | CN1CCC(=C2c3ccccc3C=Cc3ccccc32)CC1 | 104% (inactive)
12 | CNC(=O)NCC1OC(n2cnc3c(NC(=O)Nc4ccccc4)ncnc32)C2OC(C)(C)OC12 (stereo unspecified) | 101% (inactive)
13 | COc1ccc(-c2cncnc2N)cc1OC | 114% (inactive)
14 | O=[N+]([O-])c1ccccc1C(O)Cc1ccc2ccccc2n1 (stereo unspecified) | 85.9% (inactive)
15 | CCn1c(Sc2nnc(NC(C)=O)s2)nc2c1c(=O)n(C)c(=O)n2C | 96.5% (inactive)
16 | CN1C(=O)CCC(N2C(=O)c3cccc(NCCOCCOCCNC(=O)c4cc5c(o4)C(=O)c4ccccc4C5=O)c3C2=O)C1=O (stereo unspecified) | -93% (active)
17 | CC/C=C/[C@@H]1C=C[C@@H]2CCC[C@H]2[C@@H]1CC[C@H](O)[C@H](C)N | -35.4% (active)
18 | Cc1ccc2c(n1)C(=O)C(Oc1ccc(F)cc1)=CC2=O | 101% (inactive)

Row | Structure (SMILES) | growth
19 | C/C(=N\NC(=O)Cn1c(-c2ccc(S(C)(=O)=O)cc2)nc2cc(Cl)ccc21)c1ccc(Cl)cc1 | 86% (inactive)
20 | Nc1ccn(C2OC(F)(CO)C(O)C2F)c(=O)n1 (stereo unspecified) | 71.1% (inactive)
21 | Cc1ccc(Nc2ccc(Nc3ccc(C)cc3S(=O)(=O)O)c3c2C(=O)c2ccccc2C3=O)c(S(=O)(=O)O)c1 | 90% (inactive)
22 | Cc1ccc(NSc2ccccc2[N+](=O)[O-])cc1 | 38.6% (inactive)
23 | Cc1cc(Cl)nc(N(CCCNc2ccnc3cc(Cl)ccc23)Cc2ccccn2)n1 | 68.7% (inactive)
24 | O=C1NN(C(=O)c2ccc(O)cc2)C(c2ccccc2)=N/C1=C\c1cn(-c2ccccc2)nc1-c1ccccc1 | 97% (inactive)
25 | N#Cc1c(NC(=O)c2cccc(C(F)(F)F)c2)sc2c1CCC(=O)C2 | 66.1% (inactive)
26 | CCN(CC)N=Nc1nn(C(=O)Nc2ccc(Cc3ccccc3)cc2)c2ccc(Cl)cc12 | 82.5% (inactive)
27 | Cc1ccc(C)c2c1C(=O)OC2=O | 89.3% (inactive)
28 | C=C(C)[C@@H]1CC[C@]2(CNCCO)CC[C@]3(C)[C@H](CC[C@@H]4[C@@]5(C)CCC(N)[C@@](C)(CO)[C@@H]5CC[C@]43C)[C@@H]12 (stereo partly specified) | 47.5% (inactive)
29 | C=CC(=O)Nc1cccc(C)c1Nc1cc(-c2cccnc2Cc2c(C)c(OC)cc(OC)c2C)ncn1 | 50.7% (inactive)
30 | O=C(CC12CC3CC(CC(C3)C1)C2)NCCOCCOCCOCCNC(=O)c1cc2c(o1)C(=O)c1ccccc1C2=O | -78.7% (active)
31 | COc1cc(-c2ccc(N=Nc3c(O)c(C(=O)Nc4ccccc4OC)cc4ccccc34)c(OC)c2)ccc1N=Nc1c(O)c(C(=O)Nc2ccccc2OC)cc2ccccc12 | 86.8% (inactive)
32 | C=CCOc1cccc(/C=C2\SC(=Nc3ccc(O)cc3)NC2=O)c1 | 53.5% (inactive)
33 | CC(C)CCC[C@@H](C)[C@H]1CCC2C3=CCn4c(=O)ccc(=O)n4C3CC[C@@]21C (stereo partly specified) | -55.3% (active)
34 | COc1ccccc1C(=O)NC(=S)Nc1ccc(-c2nc3ccccc3[nH]2)cc1 | 80.7% (inactive)
35 | COC(=O)[C@]12CC[C@@H](C)[C@H](C)[C@@H]1C1=CC[C@@H]3[C@@]4(C)C(C=O)=C[C@@](C)(CO)C4=CC[C@@]3(C)[C@]1(C)CC2 | 61.3% (inactive)
36 | O=C(NCCOCCOCCNc1cccc2c1C(=O)N(C1CCCNC1=O)C2=O)c1cc2c(o1)C(=O)c1ccccc1C2=O (stereo unspecified) | -62.1% (active)
